Laboratory results as given in the supplement of paper PMC12669032.

Experiments:
Test in all cases: growth AUC relative to DMSO control (median of replicates) (fraction); higher = more growth (less inhibition), active = hit call of the paper
Conditions in all cases: 20 µM; 24 h;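 active = AUC reduced over 20% with Padj below 0.05 in at least 2 of 3 replicates; inactive = otherwise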
Akkermansia muciniphila = system: Akkermansia muciniphila
How it was run: (§1)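 Area under the growth curve was normalised to the plate median of solvent-only wells, or to row and column medians on the industrial chemical plate. Growth curves came from anaerobic gut bacterial monocultures in mGAM at 37 °C, seeded at OD600 0.05 with 20 µM compound (1% DMSO), and read at OD600 hourly for 24 h with the minimum OD set to 0. The value is the median of three biological replicates grown on separate days.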

Bacteroides caccae = system: Bacteroides caccae
How it was run: as §1

Bacteroides clarus = system: Bacteroides clarus
How it was run: as §1

Bacteroides dorei = system: Bacteroides dorei
How it was run: as §1

Bacteroides stercoris = system: Bacteroides stercoris
How it was run: as §1

[1] = system: Bacteroides thetaiotaomicron
How it was run: as §1

Bacteroides uniformis = system: Bacteroides uniformis
How it was run: as §1

[2] = system: Bifidobacterium longum subsp. longum
How it was run: as §1

Clostridium difficile = system: Clostridium difficile
How it was run: as §1

Collinsella aerofaciens = system: Collinsella aerofaciens
How it was run: as §1

Coprococcus comes = system: Coprococcus comes
How it was run: as §1

Escherichia coli ED1a = system: Escherichia coli ED1a
How it was run: as §1

Escherichia coli IAI1 = system: Escherichia coli IAI1
How it was run: as §1

Eubacterium rectale = system: Eubacterium rectale
How it was run: as §1

[3] = system: Fusobacterium nucleatum subsp. animalis
How it was run: as §1

Lactobacillus gasseri = system: Lactobacillus gasseri
How it was run: as §1

Lactobacillus paracasei = system: Lactobacillus paracasei
How it was run: as §1

Odoribacter splanchnicus = system: Odoribacter splanchnicus
How it was run: as §1

[4] = system: Parabacteroides distasonis
How it was run: as §1

Parabacteroides merdae = system: Parabacteroides merdae
How it was run: as §1

Measured: growth AUC

C=CCN(CC=C)C(=O)C(Cl)Cl
inactive: Akkermansia muciniphila 0.976 | Bacteroides caccae 1.02 | Bacteroides clarus 1 | Bacteroides dorei 1.01 | Bacteroides stercoris 1.01 | [1] 0.99 | Bacteroides uniformis 0.985 | [2] 0.974 | Clostridium difficile 0.973 | Collinsella aerofaciens 0.978 | Coprococcus comes 1 | Escherichia coli ED1a 0.944 | Escherichia coli IAI1 0.986 | Eubacterium rectale 1.01 | [3] 0.965 | Lactobacillus gasseri 0.934 | Lactobacillus paracasei 0.999 | Odoribacter splanchnicus 1.02 | [4] 0.991 | Parabacteroides merdae 0.947

CCNc1nc(Cl)nc(NCC)n1
inactive: Akkermansia muciniphila 0.894 | Bacteroides caccae 1 | Bacteroides clarus 1.01 | Bacteroides dorei 1.02 | Bacteroides stercoris 1.02 | [1] 1.01 | Bacteroides uniformis 1.01 | [2] 1.05 | Clostridium difficile 1.01 | Collinsella aerofaciens 1.04 | Coprococcus comes 1.01 | Escherichia coli ED1a 1.05 | Escherichia coli IAI1 1.03 | Eubacterium rectale 0.961 | [3] 0.977 | Lactobacillus gasseri 1.09 | Lactobacillus paracasei 1 | Odoribacter splanchnicus 0.998 | [4] 1.01 | Parabacteroides merdae 1.01

CNC(=O)O/N=C/C(C)(C)S(C)=O (stereo not given)
inactive: Akkermansia muciniphila 0.978 | Bacteroides caccae 1.04 | Bacteroides clarus 0.991 | Bacteroides dorei 1.01 | Bacteroides stercoris 1.02 | [1] 0.988 | Bacteroides uniformis 1.03 | [2] 0.935 | Clostridium difficile 1.01 | Collinsella aerofaciens 1.02 | Coprococcus comes 0.987 | Escherichia coli ED1a 0.993 | Escherichia coli IAI1 1 | Eubacterium rectale 1.08 | [3] 0.996 | Lactobacillus gasseri 1.01 | Lactobacillus paracasei 1.01 | Odoribacter splanchnicus 0.955 | [4] 1.02 | Parabacteroides merdae 1

CCOc1ccc(C(C)(C)COCc2cccc(Oc3ccccc3)c2)cc1
inactive: Akkermansia muciniphila 1.08 | Bacteroides caccae 0.967 | Bacteroides clarus 1.03 | Bacteroides dorei 0.967 | Bacteroides stercoris 0.792 | [1] 0.958 | Bacteroides uniformis 1.05 | [2] 1.48 | Clostridium difficile 1.04 | Collinsella aerofaciens 0.967 | Coprococcus comes 1 | Escherichia coli ED1a 0.991 | Escherichia coli IAI1 0.982 | Eubacterium rectale 1.06 | [3] 0.972 | Lactobacillus gasseri 0.918 | Lactobacillus paracasei 1.04 | Odoribacter splanchnicus 1.07 | [4] 0.987 | Parabacteroides merdae 0.992

OC(Cc1ccccc1Cl)(Cn1cncn1)C1(Cl)CC1 (stereo not given)
inactive: Akkermansia muciniphila 0.867 | Bacteroides caccae 0.974 | Bacteroides clarus 0.963 | Bacteroides dorei 1.01 | Bacteroides stercoris 0.966 | [1] 0.985 | Bacteroides uniformis 0.971 | [2] 1.01 | Clostridium difficile 0.958 | Collinsella aerofaciens 0.953 | Coprococcus comes 0.963 | Escherichia coli ED1a 0.993 | Escherichia coli IAI1 0.941 | Eubacterium rectale 0.849 | [3] 0.897 | Lactobacillus gasseri 1.16 | Lactobacillus paracasei 1.02 | Odoribacter splanchnicus 0.95 | [4] 1.01 | Parabacteroides merdae 0.977

O=C1C(Cl)=C(Cl)C(=O)C(Cl)=C1Cl
inactive: Akkermansia muciniphila 1.08 | Bacteroides caccae 1.09 | Bacteroides clarus 1.01 | Bacteroides dorei 0.978 | Bacteroides stercoris 0.877 | [1] 0.986 | Bacteroides uniformis 0.976 | [2] 0.969 | Clostridium difficile 1.03 | Collinsella aerofaciens 0.992 | Coprococcus comes 1.02 | Escherichia coli ED1a 1.03 | Escherichia coli IAI1 1.02 | Eubacterium rectale 0.844 | [3] 1.01 | Lactobacillus gasseri 0.973 | Lactobacillus paracasei 1.01 | Odoribacter splanchnicus 0.912 | [4] 1.04 | Parabacteroides merdae 0.927

CC1CNC(=S)N1 (stereo not given)
inactive: Akkermansia muciniphila 1 | Bacteroides caccae 1.03 | Bacteroides clarus 1.03 | Bacteroides dorei 1.04 | Bacteroides stercoris 1.09 | [1] 1 | Bacteroides uniformis 1 | [2] 1.01 | Clostridium difficile 1.06 | Collinsella aerofaciens 1.04 | Coprococcus comes 1.03 | Escherichia coli ED1a 1.01 | Escherichia coli IAI1 1.06 | Eubacterium rectale 1.06 | [3] 1.05 | Lactobacillus gasseri 0.989 | Lactobacillus paracasei 1.06 | Odoribacter splanchnicus 1.02 | [4] 0.983 | Parabacteroides merdae 1.02

Cc1c(F)c(F)c(COC(=O)[C@@H]2[C@H](/C=C(\Cl)C(F)(F)F)C2(C)C)c(F)c1F (mixture of isomers)
inactive: Akkermansia muciniphila 0.937 | Bacteroides caccae 0.943 | Bacteroides clarus 0.993 | Bacteroides dorei 0.935 | Bacteroides stercoris 0.981 | [1] 0.989 | Bacteroides uniformis 1.01 | [2] 0.997 | Clostridium difficile 1 | Collinsella aerofaciens 0.976 | Coprococcus comes 0.956 | Escherichia coli ED1a 1 | Escherichia coli IAI1 0.993 | Eubacterium rectale 1.01 | [3] 1 | Lactobacillus gasseri 0.897 | Lactobacillus paracasei 0.956 | Odoribacter splanchnicus 1.04 | [4] 0.976 | Parabacteroides merdae 0.994
